# For some assays here: Measured potencies and affinities stand elsewhere.
# How the values were obtained:
# Design in all cases: scale not given: direction of the effect not stated beside the values
# [1] = molecular target: Protein translocase subunit SecA (Escherichia coli (strain K12)) (UniProt P10408); assay: Assay to Identify E. coli SecA ATPase Inhibitors; assay type: functional; details: 30 µM
# [2] = molecular target: T1, Ubiquitin-activating enzyme e1, putative (Leishmania donovani (strain BPK282A1)) (UniProt E9BSI1); assay: Leishmania donovani Ubiquitin Activating Enzyme (LdE1); assay type: functional; details: 30 µM
# T1 sequence (whole entry): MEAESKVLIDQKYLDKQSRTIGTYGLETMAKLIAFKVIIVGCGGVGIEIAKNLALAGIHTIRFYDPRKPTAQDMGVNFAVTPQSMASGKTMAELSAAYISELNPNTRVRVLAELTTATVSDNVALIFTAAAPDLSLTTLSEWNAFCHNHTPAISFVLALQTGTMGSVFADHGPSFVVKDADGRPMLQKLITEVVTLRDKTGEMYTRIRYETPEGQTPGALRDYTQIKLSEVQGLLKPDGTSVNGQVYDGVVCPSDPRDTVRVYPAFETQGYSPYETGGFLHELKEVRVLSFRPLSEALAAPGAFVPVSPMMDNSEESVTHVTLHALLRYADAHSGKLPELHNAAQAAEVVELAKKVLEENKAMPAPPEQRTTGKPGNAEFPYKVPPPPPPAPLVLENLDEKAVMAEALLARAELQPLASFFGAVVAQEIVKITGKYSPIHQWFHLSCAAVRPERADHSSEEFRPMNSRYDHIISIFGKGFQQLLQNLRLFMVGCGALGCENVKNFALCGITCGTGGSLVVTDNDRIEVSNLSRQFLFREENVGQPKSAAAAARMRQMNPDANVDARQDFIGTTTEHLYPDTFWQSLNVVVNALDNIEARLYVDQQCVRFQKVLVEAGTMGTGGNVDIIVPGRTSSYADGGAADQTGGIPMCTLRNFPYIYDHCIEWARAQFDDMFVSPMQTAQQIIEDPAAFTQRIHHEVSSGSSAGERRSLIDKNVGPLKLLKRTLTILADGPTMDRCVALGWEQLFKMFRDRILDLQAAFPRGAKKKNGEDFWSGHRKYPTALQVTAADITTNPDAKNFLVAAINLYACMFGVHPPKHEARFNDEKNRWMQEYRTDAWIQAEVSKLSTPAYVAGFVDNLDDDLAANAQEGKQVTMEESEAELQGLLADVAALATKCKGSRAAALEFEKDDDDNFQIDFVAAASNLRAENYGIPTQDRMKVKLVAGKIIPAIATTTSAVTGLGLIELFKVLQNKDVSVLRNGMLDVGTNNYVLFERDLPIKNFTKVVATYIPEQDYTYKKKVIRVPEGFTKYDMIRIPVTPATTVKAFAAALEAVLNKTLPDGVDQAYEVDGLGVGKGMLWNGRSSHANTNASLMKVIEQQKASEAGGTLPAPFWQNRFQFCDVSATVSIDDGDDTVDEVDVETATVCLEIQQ
# [3] = molecular target: AMP-activated protein kinase, AMPK (Homo sapiens) (UniProt P54646+O43741+P54619+Q9UGJ0+Q9Y478+Q13131+Q9UGI9); assay: AMP-dependent Kinase enzyme assay. An in vitro enzyme assay that detects ADP turnover that is directly proportional to AMPK activity. This uses naive AMPK that is activated during the assay with MK-8722; assay type: functional; details: 30 µM
# [4] = molecular target: Sialic acid-binding Ig-like lectin 9 (Homo sapiens) (UniProt Q9Y336); assay: Hs-Siglec9 ALPHAscreen SOP 20170721; details: 10 µM
# Trypanosoma cruzi = assay: Trypanosoma cruzi phosphomannomutase and mannose-1-phosphate guanylyltransferase assay; assay type: functional; details: 10 µM
# [5] = molecular target: T2, Arginase-2, mitochondrial (Homo sapiens) (UniProt P78540); assay: in vitro enzyme assay to detect the production of urea directly proportional to the activity of Arginase II; assay type: functional; details: 33.3 µM; also: in the data most compounds retested in dose-response had high values
# T2 sequence (whole entry): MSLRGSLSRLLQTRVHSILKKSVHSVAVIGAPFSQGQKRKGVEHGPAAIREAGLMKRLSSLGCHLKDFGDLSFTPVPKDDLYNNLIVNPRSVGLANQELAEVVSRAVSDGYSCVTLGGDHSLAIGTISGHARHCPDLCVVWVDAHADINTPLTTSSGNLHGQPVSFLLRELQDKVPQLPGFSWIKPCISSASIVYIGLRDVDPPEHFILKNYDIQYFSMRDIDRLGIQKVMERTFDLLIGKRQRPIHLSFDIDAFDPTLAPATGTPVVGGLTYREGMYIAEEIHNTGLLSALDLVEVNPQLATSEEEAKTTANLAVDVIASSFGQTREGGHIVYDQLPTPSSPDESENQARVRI
# [6] = molecular target: T3, Proteasome subunit beta (Trypanosoma cruzi) (UniProt O96673); assay: Trypanosoma cruzi proteasome chymotrypsin-like activity (TcProtChymo) assay.; also: in the data most compounds retested in dose-response had high values; assay type: functional; details: 9.37 µM
# T3 sequence (whole entry): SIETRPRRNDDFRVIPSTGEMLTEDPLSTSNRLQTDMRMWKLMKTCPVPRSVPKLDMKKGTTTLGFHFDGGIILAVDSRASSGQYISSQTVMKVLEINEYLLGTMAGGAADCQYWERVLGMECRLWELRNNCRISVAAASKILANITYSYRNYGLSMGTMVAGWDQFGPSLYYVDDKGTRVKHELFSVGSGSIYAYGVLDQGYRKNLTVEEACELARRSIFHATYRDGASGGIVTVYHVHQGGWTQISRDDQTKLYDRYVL
# Homo sapiens = species on record: Homo sapiens; assay: To identify inhibition of the IFN signalling (Jak-Stat) pathway via expression of an eGFP reporter gene under the control of an IFN-stimulated response element (ISRE) containing MxA promoter.; assay type: functional; details: 30 µM
# [7] = molecular target: T4, Tyrosyl-tRNA synthetase, putative (Trypanosoma cruzi (strain CL Brener)) (UniProt Q4DSP6); assay: Trypanosoma cruzi tyrosyl tRNA synthetase (TcYRS) _High Tyrosine SOP; assay type: functional; details: 30 µM; also: in the data most compounds retested in dose-response had high values
# T4 sequence (whole entry): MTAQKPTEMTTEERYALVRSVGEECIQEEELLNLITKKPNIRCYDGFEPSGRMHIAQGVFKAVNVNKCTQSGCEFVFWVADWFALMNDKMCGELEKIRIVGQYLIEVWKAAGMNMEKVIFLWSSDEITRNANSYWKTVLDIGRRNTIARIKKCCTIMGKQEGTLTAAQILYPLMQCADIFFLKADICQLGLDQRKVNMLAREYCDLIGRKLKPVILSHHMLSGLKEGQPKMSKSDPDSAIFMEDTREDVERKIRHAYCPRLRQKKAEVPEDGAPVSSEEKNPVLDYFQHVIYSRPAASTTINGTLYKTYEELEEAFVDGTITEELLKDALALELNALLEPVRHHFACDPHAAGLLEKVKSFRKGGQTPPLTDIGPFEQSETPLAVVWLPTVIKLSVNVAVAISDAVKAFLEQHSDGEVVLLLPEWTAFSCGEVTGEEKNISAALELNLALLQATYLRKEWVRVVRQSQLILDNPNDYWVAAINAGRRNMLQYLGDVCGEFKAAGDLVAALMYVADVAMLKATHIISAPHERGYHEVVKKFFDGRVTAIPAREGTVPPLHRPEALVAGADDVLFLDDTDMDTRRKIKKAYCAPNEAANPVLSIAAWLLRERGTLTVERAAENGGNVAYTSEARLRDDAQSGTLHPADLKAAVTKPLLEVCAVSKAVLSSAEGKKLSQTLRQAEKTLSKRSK
# [8] = molecular target: T4, Tyrosyl-tRNA synthetase, putative (Trypanosoma cruzi (strain CL Brener)); assay: Trypanosoma cruzi tyrosyl tRNA synthetase (TcYRS) SOP; assay type: functional; details: 30 µM
# [9] = molecular target: Chromo domain-containing protein 1 (Saccharomyces cerevisiae (strain ATCC 204508 / S288c) (Baker's yeast)) (UniProt P32657); assay: ScCHD-1 Enzyme Inhibition Assay; assay type: functional; details: 30 µM; also: in the data most compounds retested in dose-response had high values
# Chromo domain-containing protein 1 (Saccharomyces cerevisiae (strain ATCC 204508 / S288c) (Baker's yeast)), sequence (P32657 whole entry, the tested form may be a part): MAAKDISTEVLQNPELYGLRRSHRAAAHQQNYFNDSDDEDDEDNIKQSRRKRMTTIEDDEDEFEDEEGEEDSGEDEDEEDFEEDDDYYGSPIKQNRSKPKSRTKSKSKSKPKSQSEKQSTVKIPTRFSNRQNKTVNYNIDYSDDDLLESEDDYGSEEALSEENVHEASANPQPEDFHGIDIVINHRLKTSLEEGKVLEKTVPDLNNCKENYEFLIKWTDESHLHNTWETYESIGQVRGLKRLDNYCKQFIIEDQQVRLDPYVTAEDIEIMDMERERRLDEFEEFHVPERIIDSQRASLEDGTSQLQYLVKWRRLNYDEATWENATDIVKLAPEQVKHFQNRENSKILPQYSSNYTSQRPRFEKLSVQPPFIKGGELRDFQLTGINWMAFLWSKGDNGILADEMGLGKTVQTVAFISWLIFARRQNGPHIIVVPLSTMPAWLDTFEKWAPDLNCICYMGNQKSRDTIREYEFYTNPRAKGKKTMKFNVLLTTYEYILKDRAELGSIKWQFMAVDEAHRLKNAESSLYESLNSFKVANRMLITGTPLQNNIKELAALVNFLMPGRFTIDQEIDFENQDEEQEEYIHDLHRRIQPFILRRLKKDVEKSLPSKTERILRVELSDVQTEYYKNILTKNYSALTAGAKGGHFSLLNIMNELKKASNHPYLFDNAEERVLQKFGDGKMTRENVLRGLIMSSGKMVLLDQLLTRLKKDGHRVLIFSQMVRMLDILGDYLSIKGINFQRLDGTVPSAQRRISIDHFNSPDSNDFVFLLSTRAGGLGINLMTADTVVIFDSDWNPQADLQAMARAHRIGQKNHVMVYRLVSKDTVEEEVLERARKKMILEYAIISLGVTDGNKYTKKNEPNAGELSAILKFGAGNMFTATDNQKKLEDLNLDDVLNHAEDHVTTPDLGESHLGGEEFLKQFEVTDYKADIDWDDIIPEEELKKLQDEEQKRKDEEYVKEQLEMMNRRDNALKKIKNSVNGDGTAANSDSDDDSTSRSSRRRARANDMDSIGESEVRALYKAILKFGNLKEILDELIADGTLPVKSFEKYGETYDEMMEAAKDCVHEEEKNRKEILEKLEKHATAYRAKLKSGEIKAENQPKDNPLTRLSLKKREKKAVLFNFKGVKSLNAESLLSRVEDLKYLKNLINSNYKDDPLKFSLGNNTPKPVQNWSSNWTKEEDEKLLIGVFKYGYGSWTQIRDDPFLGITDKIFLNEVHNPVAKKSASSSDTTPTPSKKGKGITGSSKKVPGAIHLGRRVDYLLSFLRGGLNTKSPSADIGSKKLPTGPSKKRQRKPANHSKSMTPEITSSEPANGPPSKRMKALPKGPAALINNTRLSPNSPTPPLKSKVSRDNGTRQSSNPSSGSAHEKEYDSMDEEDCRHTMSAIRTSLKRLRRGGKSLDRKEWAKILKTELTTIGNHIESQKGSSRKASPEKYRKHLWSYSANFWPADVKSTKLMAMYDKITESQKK
# Protein translocase subunit SecA (Escherichia coli (strain K12)), sequence (P10408 whole entry): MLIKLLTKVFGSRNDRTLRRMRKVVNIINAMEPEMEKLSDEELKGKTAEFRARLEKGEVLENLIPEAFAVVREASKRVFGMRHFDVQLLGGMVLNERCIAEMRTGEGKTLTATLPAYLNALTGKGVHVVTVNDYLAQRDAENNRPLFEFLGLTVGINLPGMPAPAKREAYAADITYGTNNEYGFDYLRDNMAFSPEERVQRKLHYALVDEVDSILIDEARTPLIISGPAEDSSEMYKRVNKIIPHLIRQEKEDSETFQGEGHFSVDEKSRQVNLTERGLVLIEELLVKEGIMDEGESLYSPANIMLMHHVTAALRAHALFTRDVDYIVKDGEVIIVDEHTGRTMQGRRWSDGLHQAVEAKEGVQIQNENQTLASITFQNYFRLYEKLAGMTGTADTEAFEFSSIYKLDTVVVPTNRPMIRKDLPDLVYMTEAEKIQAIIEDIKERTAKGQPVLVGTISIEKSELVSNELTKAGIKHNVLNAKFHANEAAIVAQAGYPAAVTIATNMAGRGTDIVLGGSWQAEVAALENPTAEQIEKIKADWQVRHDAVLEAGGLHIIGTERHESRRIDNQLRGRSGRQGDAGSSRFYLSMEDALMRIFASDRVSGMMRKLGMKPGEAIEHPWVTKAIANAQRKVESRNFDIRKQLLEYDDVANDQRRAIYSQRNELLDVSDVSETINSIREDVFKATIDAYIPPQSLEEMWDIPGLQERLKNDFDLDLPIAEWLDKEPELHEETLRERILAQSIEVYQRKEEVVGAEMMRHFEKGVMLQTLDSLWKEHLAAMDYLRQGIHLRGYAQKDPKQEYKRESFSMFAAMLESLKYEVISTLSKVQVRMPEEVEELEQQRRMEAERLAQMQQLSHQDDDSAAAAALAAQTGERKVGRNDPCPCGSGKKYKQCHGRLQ
# Sialic acid-binding Ig-like lectin 9 (Homo sapiens), sequence (Q9Y336 whole entry): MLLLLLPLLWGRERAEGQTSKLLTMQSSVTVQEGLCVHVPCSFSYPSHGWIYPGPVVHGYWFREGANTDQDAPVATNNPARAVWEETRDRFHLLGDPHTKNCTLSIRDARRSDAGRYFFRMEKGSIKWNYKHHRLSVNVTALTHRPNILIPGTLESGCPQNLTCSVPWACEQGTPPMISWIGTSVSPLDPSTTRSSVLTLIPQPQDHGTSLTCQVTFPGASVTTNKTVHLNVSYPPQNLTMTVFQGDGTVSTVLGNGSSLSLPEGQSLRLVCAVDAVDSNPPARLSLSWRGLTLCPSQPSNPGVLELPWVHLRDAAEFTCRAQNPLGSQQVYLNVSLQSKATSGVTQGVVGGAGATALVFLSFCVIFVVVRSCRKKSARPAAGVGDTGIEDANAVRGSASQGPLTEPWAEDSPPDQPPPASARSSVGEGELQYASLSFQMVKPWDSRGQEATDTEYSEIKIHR
SMILES,Percent Effect [1],Percent Effect [2],Percent Effect [3],Percent Effect [4],Percent Effect (Trypanosoma cruzi),Percent Effect [5],Percent Effect [6],Percent Effect (Homo sapiens),Percent Effect [7],Percent Effect [8],Percent Effect [9]
O=C(Nc1cnccn1)[C@@H]1COC[C@H]2CN(C3CCCC3)C[C@H]21,-8.34%,13.5%,-5.42%,16.7%,3.91%,3.33%,3.97%,-6.67%,6.93%,11%,-4.69%
Cc1ccc(CNC(CN2CCN(C)CC2)c2ccccc2)cc1 (configuration not stated),-5.66%,8.11%,-8.66%,-0.353%,-2.05%,-1.74%,7.64%,13.4%,3.23%,8.64%,-3.22%
CC(C)(C)NC(=O)C1CSCN1S(=O)(=O)c1ccc(F)cc1 (configuration not stated),-1.95%,6.33%,3.86%,-0.312%,-4%,-4.52%,15.4%,21.8%,7.29%,20.2%,-14.6%
CCCc1nc(C(=O)N2CCCn3nc(CCC(=O)O)cc3C2)cs1,-7.52%,5.41%,2.34%,4.25%,1.54%,2.38%,11%,3.31%,3.7%,9.76%,-5.37%
CC(O)CN1CCN(C(=O)c2ccc(Br)o2)CC1 (configuration not stated),-4.28%,15.8%,17.9%,-7.51%,-3.57%,3.45%,8.69%,22.7%,4.41%,9.76%,-12.7%
COc1ccc(OCC(=O)NC(C)c2ccc(F)cc2)c(C(=O)O)c1 (configuration not stated),-5.45%,5.41%,1.14%,2.91%,2.05%,5.21%,0.944%,-0.568%,4.3%,13.6%,-5.02%
O=C(NCc1nnc2n1CCCC2)N(Cc1ccccc1F)C1CC1,-2.88%,5.41%,-1.8%,0.0872%,-2.12%,-2.38%,12.8%,7.52%,0.529%,0%,-4.24%
O=C([C@H]1CCCO1)N1CC[C@H](O)[C@@H]1Cc1ccncc1,-0.613%,5.2%,0.39%,3.47%,-2.07%,8.39%,-1.57%,-7.18%,4.23%,1.28%,-0.313%
CN1CC2(CCN(Cc3ccoc3)CC2)COc2ccccc2S1(=O)=O,-0.535%,2.7%,-0.665%,1.6%,-3.23%,5.21%,14.8%,4.83%,7.53%,13.6%,-2.59%
COCCc1noc(CN2CCCC(Cn3nc(C)nc3C)C2)n1 (configuration not stated),-3.69%,16.2%,-5.81%,6.95%,0.472%,-7.62%,3.6%,8.21%,10.3%,23.5%,-11.8%
Cc1ccsc1C(=O)N1C[C@@H]2CN(Cc3ccoc3)CCO[C@@H]2C1,1.09%,18.9%,1.36%,-11.6%,5.18%,9.87%,12.7%,-6.4%,6.49%,15.4%,-1.54%
COc1ccc(CN2CC[C@@H](O)[C@@H]2Cc2ccccc2)cc1,-7.82%,-1.33%,7.1%,-1.98%,-0.589%,-6.16%,0.924%,9.5%,-3.17%,-2.56%,-5.37%
Cc1nnc(C(C)NCC2(c3c(F)cccc3F)CCCC2)o1 (configuration not stated),-2.54%,-2.7%,-3.85%,0.273%,-0.965%,1.91%,7.93%,14.7%,0.529%,9.76%,-3.86%
O=C(c1cccn2ccnc12)N1CCCN(c2cccnn2)CC1,-3.74%,-5.2%,6.04%,5.27%,4.8%,1.9%,-0.404%,-11.5%,0.952%,2.35%,-10.1%
COc1ccccc1C(O)CNCc1c(C(C)C)nn(C)c1N(C)C (configuration not stated),-5.07%,15.6%,-1.45%,1.4%,1.31%,1.07%,4.9%,-5.4%,11.7%,14.6%,-10.1%
CCNC(=O)[C@@H]1C[C@@H](NC(=O)Cc2ccccn2)CN1CCCSC,-5.92%,0%,1.44%,-0.868%,-4.37%,-1.2%,6.42%,5.01%,0%,-3.7%,0.131%
O=C(NCCCNCC1CNc2ccnn2C1)c1ccccc1 (configuration not stated),0.663%,2.7%,-9.29%,-3.11%,0.193%,4.29%,16.6%,9.18%,5.82%,14.6%,-3.29%
CC1=N[C@@]2(CC[C@@H]3CN(CC(=O)N(C)C)C[C@@H]32)C(=O)N1CC(C)C,3.62%,12%,42.2%,1.63%,-8.25%,-20.6%,9.43%,24.2%,1.06%,0%,-8.72%
NC(=O)C1CCCN(Cc2c(-c3ccco3)[nH]c3ncccc23)C1 (configuration not stated),-1.81%,12.2%,-2.48%,1.48%,-3.16%,1.16%,9.83%,23.8%,7.53%,14.3%,-8.85%
COc1ccccc1C(O)CNC(=O)NCc1cccnc1OC (configuration not stated),-5.38%,12.7%,3.02%,-9.15%,-7.84%,-0.38%,6.63%,30.3%,1.48%,13.9%,-5.07%
CCc1nc(CN2CCCC(NCc3ccc(C(N)=O)cc3)C2)no1 (configuration not stated),-4.14%,2.53%,-1.56%,9.52%,2.93%,1.14%,-0.246%,12.3%,-0.493%,1.27%,-2.88%
O=C(Cc1ccc2c(c1)OCCO2)NCCc1nnc2n1CCC2,-2.17%,24.3%,22.3%,-3.07%,3.87%,-7.62%,10.8%,2.82%,4.43%,18.5%,-9.97%

# From ChEMBL document CHEMBL3988442, “University of Dundee, Small-Polar-MMV Screening Library” (2021)
